A selection: hits, their analogues and other compounds. The true share with any hit is near 3.7%.
Anthrax LF inh2 – Bacillus anthracis LF protease inhibitors, primary screen, biochemical, multiplex microsphere, MLPCN library | multiplex microsphere protease cleavage assay | inhibition, % at 10 µM | actives 0.12% (n = 360,000); also: plate controls were buffer without enzyme for full effect and enzyme alone for no effect
BoNT A protease – BoNT/A light chain protease inhibitors, primary screen, biochemical, flow cytometry, MLPCN library | actives 0.17% (n = 360,000) | Botulinum neurotoxin type A light chain protease (Clostridium botulinum A str. ATCC 3502) | inhibition, % at 10 µM | multiplex microsphere protease substrate cleavage; also: plate controls were buffer without enzyme for full effect and enzyme alone for no effect
Autofluor counter – compound fluorescence in toxin protease inhibitor counterscreen | compound autofluorescence counterscreen, microsphere flow cytometry; active compounds read high | fluorescence intensity (concentration not given with the values) | actives 3.1% (n = 360,000); in the data active = fluorescence intensity above about 16000; inconclusive = no clear call, values can overlap the other calls
MazEF act – activators of E. coli MazEF toxin-antitoxin RNase, primary screen, biochemical, fluorescence, uHTS. Endoribonuclease toxin MazF (Escherichia coli (strain K12)), P0AE70. FAM/BHQ RNA-DNA oligo cleavage fluorescence, 5 h. activation, % at 20 µM. actives 0.32% (n = 350,000); in the data active = activation above about 50%
BoNT-F LC inh – BoNT/F light chain protease inhibitors, primary screen, biochemical, flow cytometry, MLPCN library | Botulinum neurotoxin type F light chain protease (Clostridium botulinum) | actives 0.22% (n = 360,000) | AID 588497, 2011 | Multiplex microsphere protease cleavage assay | inhibition, % at 10 µM; in the data active = inhibition above about 35%, passing the limit was not always enough; inconclusive = no clear call, values can overlap the other calls; also: plate controls were buffer without enzyme for full effect and enzyme alone for no effect
Starred values were filed as active, the others as inactive; ? = inconclusive; / = not tested or not shown. Rule as the data show it, unless noted: active = inhibition above about 30%; inconclusive = no clear call, values can overlap the other calls; inactive = below that.

SMILES	Anthrax LF inh2	BoNT A protease	Autofluor counter	MazEF act	BoNT-F LC inh
COc1cccc(C(C)(O)c2nc(-c3ccc(C)c(C)c3)cs2)c1 (centres undefined)	-6	0	2967	/	3
O=C(NC1CCCC1)C1CC(c2ccc(F)cc2)=NO1 (centres undefined)	0	-1	23071*	-6	-5
CSCCC(NC(=O)c1ccccc1)C(=O)NC1CC1 (centres undefined)	-2	?	23748*	1	-6
CC(=O)Oc1ccc2oc3c(c2c1)C(=O)CCC3	-1	-2	23365*	7	-4
c1ccc(Sc2nc(N3CCCCC3)nc(N3CCCCC3)n2)nc1	-7	?	19461*	-3	4
Nc1cc(=O)[nH]c(SCC(=O)N2CCc3ccccc3C2)n1	0	0	20269*	-1	1
O=C(NC(Cc1ccccc1)C(=O)O)c1ccc(S(=O)(=O)N2CCCCC2)cc1 (centres undefined)	-9	1	22876*	7	4
O=C(Nc1ncn[nH]1)c1ccc(Cl)c(S(=O)(=O)N2CCCCCC2)c1	3	-1	16856*	4	0
Nc1nnc(CC2=CCCCC2)s1	-9	-2	22203*	8	-3
CC(=O)NS(=O)(=O)c1ccc(NC(=O)NC2CCCCC2)cc1	-2	0	23046*	3	-4
Cc1ccc2nc(SCC(=O)NCc3cccs3)c(C#N)cc2c1	-6	-1	9212	3	-4
C/C(=N\Nc1ccc(F)cc1)c1ccc(N2CCOCC2)c(F)c1	-6	1	3440	-1	-28
N#Cc1cccc(NC(=O)CSc2ccc3c4c(cccc24)C(=O)c2ccccc2-3)c1	28	44*	7954	-352	43*
Cc1ccc(C(C)C)cc1S(=O)(=O)NCc1ccccn1	-3	-2	3716	4	?
Cc1ccc(S(=O)(=O)NCC(=O)NC2CC2)cc1	4	3	5631	0	-5
Cn1c(=O)c2c(ncn2Cc2ccc(Cl)c(Cl)c2)n(C)c1=O	-8	?	19612*	-17	1
O=C(CSCc1ccccc1Cl)Nc1ccc2c(c1)OCCO2	-3	?	20949*	7	6
COc1ccccc1-c1c(C)oc2c(CN3CCN(CCO)CC3)c(O)ccc2c1=O	-11	0	3251	-14	-9
O=C1c2ccccc2C(=O)N1CCCCN(C(=O)c1cccc([N+](=O)[O-])c1)c1ccc(Cl)cc1	0	-3	20654*	4	-6
O=C(CCN1CCCCC1)Nc1ccc(Br)cc1C(=O)c1ccccc1	-15	-3	5122	-2	-6
O=C(NCc1cccnc1)Nc1cccc(Cl)c1	0	0	3734	8	-6
COc1ccc(S(=O)(=O)N2CCN(c3ccccc3OC)CC2)cc1OC	-3	1	3840	-6	?
CCOC(=O)C1=C(COC(=O)C(CC)Oc2ccccc2)NC(=O)NC1C (centres undefined)	/	/	/	10	/
COc1ccccc1NC(=O)C1CC(C(C)C)OC1=O (centres undefined)	8	0	6221	4	-1
Cc1ccc(Nc2nc3ccccc3n3nnnc23)cc1	-6	0	4022	-3	-6
SMILES	Anthrax LF inh2	BoNT A protease	Autofluor counter	MazEF act	BoNT-F LC inh
CCOC(=O)N1CCN(C(=O)Nc2cccc(Cl)c2)CC1	-2	4	19827*	3	4
CC1CCCC(C)N1C(=O)C1CC(c2ccc(F)cc2)=NO1 (centres undefined)	0	-3	17330*	6	-4
C=C(C)COc1ccc(C2NC(=O)c3ccccc3O2)cc1OCC (centres undefined)	2	-2	4025	3	?
NC(=O)c1nn(-c2cccc(Cl)c2)c(=O)cc1O	-7	0	16281*	8	0
Cc1noc(C)c1C(=O)Nc1c(F)cc(F)cc1Br	-4	-3	23289*	-6	-2
CCCC(C(=O)OCC)P(=O)(c1ccccc1)c1ccccc1 (centres undefined)	-3	?	23167*	-1	1
O=Cc1ccc(N2CCCC2)c([N+](=O)[O-])c1	0	-1	5403	3	-15
CC(C)(C)C(O)C(Cc1ccccc1Cl)n1cncn1 (centres undefined)	-18	-1	3068	1	31
COc1ccc(Cl)cc1NC(=O)Nc1ccc(Br)cn1	-3	?	17461*	0	-6
CCCn1c(-c2ccc(OC)cc2)nc2nc3ccccc3nc21	6	3	22319*	2	2
CCN1C(=O)C(=Cc2cccc(OC)c2Oc2ccc([N+](=O)[O-])cc2[N+](=O)[O-])SC1=S	1	1	3569	2	-4
CCOC(=O)c1[nH]c(C)c(C(=O)N2CCN(c3ccc(F)cc3)CC2)c1C	-2	4	21567*	-2	2

High-throughput results from PubChem BioAssay.
